From PubChem
KCNK3 block: human KCNK3 channel inhibition, primary screen. O14649. CHO-KCNK3 thallium flux, FluxOR fluorescence; hits give low values. B-score at 10 µM. hit rate 0.84% among 340,000;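 active means B-score under library mean minus 4 SD, starting fluorescence ratio at most library mean plus 5 SD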;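 further: more negative B-score means stronger inhibition of thallium flux through KCNK3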
TMEM16A act: mouse TMEM16A channel activation, primary screen; HEK293 TMEM16A/YFP-H148Q/I152L, iodide quench fluorescence; hits give low values; B-score at 10 µM; hit rate 0.3% among 340,000; AID 623877;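 active means fluorescence-ratio B-score plate-corrected deviation score at least 3 library SD below zero, with starting fluorescence score within 5 deviations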;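 further: channel opened by trigger with iodide after compound preincubation; score built on the fluorescence ratio of max minus min over baseline; more negative score means more quench and so TMEM16A activation or potentiation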
KCNK9 inh: inhibitors of human KCNK9 two-pore domain potassium channel | HEK293 KCNK9, FluxOR thallium flux fluorescence; hits give low values | B-score at 10 µM | hit rate 1.2% among 310,000 | AID 488922;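 active means ratio B-score over 3 SD below the library mean, with starting fluorescence within 5 SD of its mean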;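 further: negative B-score means less thallium flux so channel inhibition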
Target sequence (Q9NPC2 whole entry, looked up, the tested form may be a part): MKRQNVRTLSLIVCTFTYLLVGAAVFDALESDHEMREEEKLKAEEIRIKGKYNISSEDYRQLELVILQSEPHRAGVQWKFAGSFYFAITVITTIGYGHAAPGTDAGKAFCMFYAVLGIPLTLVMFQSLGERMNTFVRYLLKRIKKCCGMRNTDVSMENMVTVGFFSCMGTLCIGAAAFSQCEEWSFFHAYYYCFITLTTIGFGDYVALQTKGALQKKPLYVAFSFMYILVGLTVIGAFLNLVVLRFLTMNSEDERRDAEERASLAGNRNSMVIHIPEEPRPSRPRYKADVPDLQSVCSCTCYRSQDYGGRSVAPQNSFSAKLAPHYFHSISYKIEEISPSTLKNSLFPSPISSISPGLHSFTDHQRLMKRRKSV
ANO1 block: mouse TMEM16A channel inhibition, primary screen; HEK293 TMEM16A/YFP iodide influx fluorescence, ionomycin; normalized B-score (activity score, 25-100; higher = stronger inhibition) at 10 µM; hit rate 1.2% among 310,000; AID 588511;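 active means ratio plate-corrected score three or more library SD toward inhibition, starting fluorescence score within five deviations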;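 further: score derived from kinetic fluorescence span divided by baseline fluorescence per well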
Kir21 inh: inhibitors of mouse Kir2.1 inward-rectifier potassium channel; HEK293-Kir2.1, FluxOR thallium flux fluorescence; hits give low values; B-score at 10 µM; hit rate 0.85% among 310,000; AID 1672;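 active means fluorescence ratio B-score at or below minus 3 SD of library scores, with starting-brightness B-score within 2 SD, cut at about -4.2 in these data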;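 further: channel flux triggered by added potassium and thallium sulfate stimulus; B-score of peak minus minimum fluorescence over baseline after thallium stimulus; more negative B-score means stronger Kir2.1 block with less thallium influx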
TMEM16A reconf: re-confirmation of mouse TMEM16A chloride channel inhibitors; shares compounds with ANO1 block; HEK293 TMEM16A/YFP-H148Q, iodide quench fluorescence; ionomycin added to raise cell calcium; inhibition, % at 10 µM; hit rate 39% among 2,300; AID 652189;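 active means mean duplicate percent inhibition, scaled so buffer wells are 0 and the reference blocker 100, over three buffer SD above buffer mean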
TMEM16A Ca cntr: counter-screen for TMEM16A inhibitors: effect on calcium mobilization; shares compounds with ANO1 block; TMEM16A/YFP HEK293, Fluo4 calcium mobilization; calcium response (% of ionomycin), % at 10 µM; hit rate 2% among 2,300;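 active means duplicate-averaged calcium signal over 20% of the ionomycin maximum, relative to buffer baseline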;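 further: each well's signal is peak minus trough fluorescence divided by its pre-addition baseline; 0% = buffer wells and 100% = ionomycin wells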
YFP-HEK293 quench: acts in parental YFP-HEK293 cells lacking TMEM16A, counter-screen. YFP ratio F(max-min)/F0 at 10 µM. 2,300 tested, under 10 active. AID 652233. iodide YFP quench, ionomycin. shares compounds with ANO1 block;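 active means yellow fluorescent protein signal ratio exceeding the buffer control mean by over 5 SD of those controls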;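 further: ratio is mean of duplicate wells from kinetic YFP trace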
ClC-1 rat inh: selectivity of TMEM16A inhibitors: inhibition of rat ClC-1 chloride channel. shares compounds with ANO1 block. CHO ClC-1-YFP, iodide influx fluorescence quench; iodide control reads 0, buffer control 100. ratio percent, % at 10 µM. 2,300 tested, under 10 active. AID 652236;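 active means duplicate-mean ratio percent above the mean of iodide-only control wells, which defines zero, plus 5 of their SD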;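 further: higher percent means stronger block of ClC-1 iodide influx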
The depositor's hits bear a star; i = inactive; · = not tested or not shown; ! = not confirmed by another sample. A selection: hits, their analogues and other compounds. The true share with any hit is near 3.5%.

SMILES	KCNK3 block	TMEM16A act	KCNK9 inh	ANO1 block	Kir21 inh	TMEM16A reconf	TMEM16A Ca cntr	YFP-HEK293 quench	ClC-1 rat inh
COc1ccccc1-n1c(SCC(=O)N2CCOCC2)nc2ccccc2c1=O	i	i	i	i	-0.04	·	·	·	·
CC1=C(c2ccc(C)cc2)S(=O)(=O)N(CC(=O)O)C1=O	i	i	i	25*	2	i	i	-1.05	-13.5
O=C(Nc1ccc(Oc2ncnc3cc(Cl)ccc23)nc1)c1ccc(F)cc1	·	·	i	i	-0.19	·	·	·	·
COc1c(C(O)CC(C)C)ccc2c1C(=O)OCc1cc(C)cc(O)c1O2 (stereo not drawn)	i	i	i	25*	-0.46	21.5%*	i	-0.968	-12.5
Cc1ccc(C(=O)CN(C(=O)c2ccc(Cl)c(Cl)c2)N2C(=O)C3CCCCC3C2=O)cc1 (stereo not drawn)	i	i	i	i	0.27	·	·	·	·
Cc1cccnc1CN1CCN(C(=O)c2cc(COc3ccc4ncccc4c3)on2)CC1	i	i	i	25*	-0.36	22.0%*	i	-1.13	-39.5
CCC(C)(C)NC(=O)CN(C(=O)CCC(=O)Nc1nccs1)c1ccc2c(c1)OCCO2	i	i	i	i	-0.02	·	·	·	·
O=C(COC(=O)c1cc(Br)ccc1Cl)NC1CCCC1	i	i	i	i	0.16	·	·	·	·
CCSc1nnc(NC(=O)Cc2ccc(OC)c(OC)c2)s1	i	i	i	100*	-0.52	i	i	-0.865	-13.0
CCC(CC)c1nnc(NC(=O)c2cccc(S(=O)(=O)N3CCc4ccccc43)c2)s1	i	i	i	i	1.15	·	·	·	·
COc1ccc(-c2ccc(-c3nnc(Cc4ccc(OC)c(OC)c4)o3)cc2)cc1	i	i	i	25*	1.34	i	i	-1.26	-2.5
Cc1cc(Nc2c(C)n(C)n(-c3ccccc3)c2=O)c2ccccc2n1	i	i	i	i	0.73	·	·	·	·
CC(C)(C)C1CCc2c(sc(NC(=O)C3CC=CCC3C(=O)O)c2C#N)C1 (stereo not drawn)	i	i	i	100*	0.31	21.0%*	i	-1.11	-19.5
O=C(c1ccncc1)c1ccc(N2CCN(C3CC(=O)N(Cc4ccccc4)C3=O)CC2)cc1 (stereo not drawn)	i	i	i	100*	-3.62	25.0%*	i	-0.885	-6.0
CCOc1ccc(C(C)NC(=S)NCc2ccc(F)cc2)cc1 (stereo not drawn)	i	i	i	i	1.61	·	·	·	·
CCN1CCc2c(sc(N)c2C(N)=O)C1	i	i	i	i	-2.15	27.0%*	i	-1.08	-4.5
O=C(COc1ccc(-c2nnco2)cc1)Nc1ccc(C(F)(F)F)cc1	i	i	i	i	-4.67	·	·	·	·
CCOC(=O)N1CCC(N2Cc3cccc(C(=O)NCC4CCN(CC(C)C)C4)c3C2=O)CC1 (stereo not drawn)	i	i	·	100*	·	i	i	-1.29	-6.0
COc1ccc(C(=O)COC(=O)c2ccccc2NS(=O)(=O)c2ccc(O)c([N+](=O)[O-])c2)cc1	i	i	i	25*	-0.96	30.5%*	i	-0.865	-10.0
COc1ccc2nc3n(c(=O)c2c1)-c1ccc(Cl)cc1C(=O)NC3Cc1ccc(O)cc1 (stereo not drawn)	i	·	·	·	·	·	·	·	·
Cc1ccc2cc(C3CC(c4ccco4)=NN3S(=O)(=O)c3ccccc3)c(Cl)nc2c1 (stereo not drawn)	i	i	i	i	0.01	·	·	·	·
CCC(O)C1CCN(C(=O)c2cc(COc3ccc4ncccc4c3)on2)CC1 (stereo not drawn)	i	i	i	100*	-0.3	i	i	-1.05	-20.0
O=[N+]([O-])c1ccc(Sc2ncccn2)c([N+](=O)[O-])c1	i	i	i	i	-1.08	·	·	·	·
COc1cc(NS(=O)(=O)c2ccc(OC)c(C)c2C)c(OC)cc1Cl	i	i	i	25*	-1.92	54.0%*	i	-0.72	-3.5
Cc1ccc([C@H]2C(C(=O)O)=CC[C@@H](c3ccc(C(C)C)cc3)N2S(=O)(=O)c2ccc(C)cc2)cc1	i	·	·	·	·	·	·	·	·
SMILES	KCNK3 block	TMEM16A act	KCNK9 inh	ANO1 block	Kir21 inh	TMEM16A reconf	TMEM16A Ca cntr	YFP-HEK293 quench	ClC-1 rat inh
CNC(=O)NC(=O)CSc1ccc(NC(C)=O)cc1	i	i	i	i	0.75	·	·	·	·
CCN(CC)S(=O)(=O)c1ccc(NC(=O)C(OC)c2ccccc2)cc1 (stereo not drawn)	i	i	i	25*	0.83	i	i	-1.33	-2.5
Cc1c(O)cccc1C(=O)N[C@@H](CSc1ccccc1)[C@H](O)CN1C[C@H]2CCCC[C@H]2C[C@H]1C(=O)NC(C)(C)C	i	i	i	100*!	-0.97	41.0%*	i	-1	-2.5
C=CCN(c1ccccc1)S(=O)(=O)c1cccc(C(=O)NCc2ccncc2)c1	i	i	i	i	-0.29	·	·	·	·
CN(c1ccccc1)C(c1ccc(F)cc1)c1nnnn1C1CCCC1 (stereo not drawn)	i	i	i	i	-1.64	i	i	-0.921	-13.0
CCN(CC)c1nc(-c2ccccn2)nc(-c2ccccc2)c1C#N	i	i	i	i	-0.01	·	·	·	·
C=CCN(c1ccccc1)S(=O)(=O)c1cccc(C(=O)Nc2ccncc2)c1	i	i	i	100*	-2.11	20.5%*	i	-1.04	-7.0
Cc1ccc(C(=O)CSc2nc(C(C)C)nc3ccccc23)cc1	i	i	i	100*	-3.18	i	i	-0.967	-13.0
Cc1ccc(S(=O)(=O)NCc2csc(-c3cccs3)n2)cc1	i	i	i	i	-1.43	·	·	·	·
COc1ccc(NC(=O)c2sccc2OS(=O)(=O)N(C)C)cc1	i	i	i	i	0.4	·	·	·	·
CC1CCN(c2oc(Cc3cccc4ccccc34)nc2C#N)CC1	i	i	i	25*	-0.01	i	i	-1.11	-10.5
Cc1ccc(Cn2ccc(-c3cnc(-c4ccccc4)s3)n2)cc1	i	i	i	100*	-0.36	19.5%*	i	-1.03	-5.5
CCOC(=O)c1ccc(NC(=S)N2CCN(C)CC2)cc1	i	i	i	25*	-0.86	i	i	-0.837	-0.5
